In PubChem BioAssay AID602340 (Broad Institute, 2012):
In all, about 330,000 compounds went through this assay and about 2,600 (0.79%) were called active.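 The calls were made as follows: active = mean ATP rescue above about 67%, or every replicate alone reaching that limit (limit read from the data, passing the limit was not always enough); inconclusive = no clear call, values can overlap the other calls; inactive = mean under the limit and some replicate under it.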 The full list was thinned out, with actives kept by preference.

Assay: protection of differentiated C2C12 cells from simvastatin – single point, plate reader, primary screen (AID 602340);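 also: myotubes were challenged with 10 µM simvastatin during compound exposure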
Details: C2C12 myotubes + simvastatin, ATP luminescence, 48 h; at 7.49 µM; active compounds read high; scaled: DMSO 0, geranylgeraniol control 100

SMILES	rescue of ATP level
C=CCNC(=S)N/N=C/c1ccc(C)s1	5.1% (inactive)
CCOc1ccc(C(CC(=O)O)n2cnnn2)cc1OC (centres undefined)	5.44% (inactive)
C[C@H]1CN([C@@H](C)CO)C(=O)c2cccc(NC(=O)Nc3ccc(C(F)(F)F)cc3)c2O[C@@H]1CN(C)Cc1ccccc1	-12.1% (inactive)
CN1C(=O)c2cc(NS(=O)(=O)c3ccc(F)cc3)ccc2OC[C@@H]2O[C@@H](CC(=O)O)CC[C@H]21	1.01% (inactive)
C[C@@H]1CN([C@@H](C)CO)C(=O)Cc2cc(NS(=O)(=O)c3ccc(Cl)cc3)ccc2O[C@H]1CN(C)C(=O)Nc1cccc2ccccc12	25% (inactive)
Cc1[nH]c(=O)c(C(=O)/C=C/c2ccccc2)c2c1CCCC2	165% (active)
O=C(CSc1nnc(-c2ccccc2O)o1)NC1CCCCC1	-6.5% (inactive)
CCS(=O)(=O)Nc1ccc2c(c1)C(=O)N(C)[C@@H]1CC[C@H](CC(=O)N[C@H]3CCN(Cc4ccccc4)C3)O[C@@H]1CO2	10.9% (inactive)
O=C(N[C@@H]1CC[C@H](CCn2cc(-c3ccccn3)nn2)O[C@@H]1CO)c1ccccc1	0.826% (inactive)
O=c1c2ccccc2ncn1CCCCOc1ccccc1F	-4.17% (inactive)
CCOC(=O)c1c(NC(=O)CSc2nnc(C)c(=O)[nH]2)sc2c1CCC2	131% (active)
Cc1noc(C)c1NC(=O)Nc1ccc2c(c1)CC(=O)N([C@@H](C)CO)C[C@H](C)[C@H](CN(C)S(=O)(=O)c1c(C)noc1C)O2	-4.37% (inactive)
CCCS(=O)(=O)N1CCCC(C(=O)N2CCN(c3ccccc3)CC2)C1 (centres undefined)	103% (active)
CC(C)CC#Cc1cnc2c(c1)C(=O)N([C@@H](C)CO)C[C@H](C)[C@@H](CN(C)S(=O)(=O)c1cn(C)cn1)O2	-12.3% (inactive)
COc1ccc(NC(=O)CCCC(=O)c2ccccc2)cc1	4.33% (inactive)
CCN(CC)Cc1cc(C(C)=O)ccc1O	16.6% (inactive)
CN(C)C(=O)C[C@@H]1CC[C@H](NC(=O)NC2CCCCC2)[C@@H](CO)O1	-1.33% (inactive)
O=C(C[C@H]1CC[C@@H]2NC[C@H](O)COC[C@H]2O1)NCCN1CCCCC1	-1.01% (inactive)
COc1cc(/C=N\NC(=O)CNC(=O)c2cccc([N+](=O)[O-])c2)ccc1O	110% (active)
CCCNC(=O)N(C)C[C@H]1Oc2cc(C#CC(C)(C)O)ccc2S(=O)(=O)N([C@H](C)CO)C[C@@H]1C	1.69% (inactive)
COc1ccc(S(=O)(=O)N(C)C[C@H]2Oc3c(NC(=O)C4CCOCC4)cccc3C(=O)N([C@@H](C)CO)C[C@@H]2C)cc1	-29.4% (inactive)
CCC(=O)N(C)C[C@H]1[C@H](c2ccc(C3=CCCCC3)cc2)[C@@H](CO)N1C(C)=O	16.5% (inactive)
O=C(Nc1ccccc1)Oc1cccc2cccnc12	101% (active)
CCCNC(=O)N[C@@H]1CC[C@@H](CCn2cc(C3CC3)nn2)O[C@@H]1CO	4.61% (inactive)
COC(=O)c1ccc(CN2C(=O)NC(c3ccccc3)(c3ccccc3)C2=O)o1	1.69% (inactive)
CN1[C@@H]2c3ccc(C4=CCCCC4)c(=O)n3C[C@H]1[C@H](CO)[C@H]2C(=O)NCc1ccc(F)cc1	12.7% (inactive)
CCOc1ccc(Nc2nc(Cc3nnc(SCC(=O)NC4CCCC4)n3C)cs2)cc1	33.9% (inactive)

SMILES	rescue of ATP level
N#Cc1ncc(C(F)(F)F)cc1Oc1cccnc1	-4.63% (inactive)
CC1(C(=O)O)CCCN(C(=O)/C=C/c2ccccc2)C1 (centres undefined)	2.47% (inactive)
CC(OC(=O)c1ccc2noc(-c3ccccc3)c2c1)C(N)=O (centres undefined)	20.5% (inactive)
COc1ccc(S(=O)(=O)Nc2ccc3cn[nH]c3c2)cc1[N+](=O)[O-]	1.46% (inactive)
C[C@H](NC(=O)C[C@@H]1CC[C@@H](NC(=O)Cc2ccccn2)[C@@H](CO)O1)c1ccccc1	1.25% (inactive)
Nc1ccc(C(=O)OCC(=O)NC2CCS(=O)(=O)C2)cc1[N+](=O)[O-] (centres undefined)	-3.1% (inactive)
NC(=O)c1ncc(C(F)(F)F)cc1Oc1ccc(F)cc1	162% (active)
CCOCCCN1C(=O)C2C(C(=O)Nc3ccc(OCC)cc3)C3C=CC2(O3)C1C(=O)NC1CCCCC1 (centres undefined)	9.74% (inactive)
COCC(=O)Nc1ccc2c(c1)OC[C@H](C)N(C(=O)c1cnccn1)C[C@@H](C)[C@H](OC)CN(C)C2=O	3.92% (inactive)
Cc1ccc(C2=CSC3=NS(=O)(=O)CCN23)cc1C	1.19% (inactive)
C[C@H]1CN([C@@H](C)CO)S(=O)(=O)c2ccc(C#Cc3ccccc3F)cc2O[C@@H]1CN(C)C(=O)c1ccc2c(c1)OCO2	-14.8% (inactive)
COc1ccccc1NC(=O)N1C[C@H](O)COC[C@H]2O[C@H](CC(=O)NCCc3ccccc3)CC[C@@H]21	-6.91% (inactive)
C[C@@H]1CN([C@H](C)CO)S(=O)(=O)c2ccc(C#C[C@@H](C)O)cc2O[C@H]1CN(C)CC1CC1	-38.8% (inactive)
C[C@H]1CN([C@@H](C)CO)C(=O)Cc2cc(NS(=O)(=O)c3ccc(F)cc3)ccc2O[C@H]1CN(C)Cc1ccc(C(F)(F)F)cc1	15.6% (inactive)
CCCNC(=O)[C@@H]1[C@@H](CO)[C@@H]2Cn3c(ccc(-c4ccccc4F)c3=O)[C@H]1N2CC1CC1	-5.23% (inactive)
COCC(=O)Nc1ccc2c(c1)OC[C@H](C)NC[C@@H](C)[C@H](OC)CN(C)C2=O	7.72% (inactive)
CC(C)NC(=O)Nc1ccc2c(c1)C(=O)N([C@@H](C)CO)C[C@@H](C)[C@H](CN(C)Cc1ccc(C(=O)O)cc1)O2	6.31% (inactive)
CS(=O)(=O)Nc1ccc2c(c1)[C@H]1C[C@@H](CC(=O)NCCc3ccccc3)O[C@@H](CO)[C@H]1O2	3.14% (inactive)
CO[C@H]1CN(C)C(=O)c2ccc(NC(=O)C3CCC3)cc2OC[C@@H](C)N(Cc2ccccn2)C[C@H]1C	9.17% (inactive)
O=C(Nc1ccccc1F)N1C[C@H]2[C@@H](c3ccccc31)[C@H](CO)N2C(=O)c1ccccn1	45.1% (inactive)
C[C@H]1CN([C@@H](C)CO)C(=O)c2cccc(NC(=O)Nc3ccc(C(F)(F)F)cc3)c2O[C@H]1CN(C)C(=O)NC1CCCCC1	-25.5% (inactive)
COCC(=O)Nc1ccc2c(c1)OC[C@@H](C)N(C(=O)CC1CC1)C[C@@H](C)[C@@H](OC)CN(C)C2=O	15.1% (inactive)
C[C@@H]1CCCCO[C@H](CN(C)C(=O)Nc2cccc3ccccc23)[C@@H](C)CN([C@H](C)CO)C(=O)c2cc(NC(=O)Nc3ccc4c(c3)OCO4)ccc2O1	-47.9% (inactive)
CC=Cc1ccc2n(c1=O)C[C@@H]1[C@@H](CO)[C@H](C(=O)NCC)[C@H]2N1CCC(F)(F)F (mixture of isomers)	12.8% (inactive)
CO[C@@H]1CN(C)C(=O)c2cc(NS(=O)(=O)CC(F)(F)F)ccc2OC[C@@H](C)N(Cc2ccccn2)C[C@H]1C	-12.7% (inactive)
COc1ccc2cc(C(=O)O)n(CC(=O)c3ccccc3)c2c1	107% (active)
CO[C@@H]1CN(C)C(=O)c2ccc(NC(=O)c3cccc(Oc4ccccc4)c3)cc2OC[C@H](C)NC[C@@H]1C	-3.89% (inactive)

SMILES	rescue of ATP level
CNC(=O)C[C@H]1CC[C@@H]2[C@H](COc3ccc(NC(=O)C(C)C)cc3C(=O)N2C)O1	5.79% (inactive)
CNC(=O)C[C@@H]1CC[C@@H]2[C@@H](COc3ccc(NC(=O)Nc4ccccc4OC)cc3C(=O)N2C)O1	10.7% (inactive)
Cc1ccc(S(=O)(=O)Nc2ccc3c(c2)CC(=O)N([C@H](C)CO)C[C@@H](C)[C@H](CN(C)Cc2ccc(C(F)(F)F)cc2)O3)cc1	110% (active)
O=S(=O)(c1ccccc1)N(CC(O)CN1CCCCC1)c1ccccc1 (centres undefined)	152% (active)
Cc1ccc2nc(Nc3ccccc3O)nc(-c3ccccc3)c2c1	134% (active)
O=C(N[C@H]1CC[C@H](CCNS(=O)(=O)c2ccc(F)cc2)O[C@H]1CO)C1CCCC1	6.44% (inactive)
COC(=O)Nc1sc2nc(C)cc(C)c2c1-n1cccc1	-7.59% (inactive)
CCn1nnnc1SCC(=O)c1ccc(C)cc1C	122% (active)
Cc1nn(C)c(Oc2ccc(Cl)cc2)c1C=O	15.3% (inactive)
Cc1noc(C)c1NC(=O)N(C)C[C@@H]1Oc2ccc(NS(=O)(=O)c3ccc(F)cc3)cc2CC(=O)N([C@@H](C)CO)C[C@H]1C	-7.19% (inactive)
CCCNC(=O)C[C@H]1CC[C@H]2[C@@H](COC[C@H](O)CN2C(=O)Nc2c(C)noc2C)O1	5.16% (inactive)
CC(C)OCCCNC(=O)CN1C(=O)/C(=C/c2ccccc2F)Oc2ccccc21	-11.5% (inactive)
O=C(C[C@@H]1CC[C@@H]2[C@H](COC[C@@H](O)CN2S(=O)(=O)c2cccc(Cl)c2)O1)N1CCOCC1	-7.32% (inactive)
O=C(C[C@@H]1CC[C@@H]2[C@H](COC[C@H](O)CN2Cc2cccc(-c3ccncc3)c2)O1)N1CCOCC1	7.32% (inactive)
CCN(CC)Cc1csc2ccc(Br)cc12	100% (active)
COc1ccc(CN(C)C[C@H]2OCc3cn(nn3)CCCC(=O)N([C@@H](C)CO)C[C@@H]2C)cc1	11.6% (inactive)
O=C(c1cc(-c2cccs2)on1)N1CCCCC1	36% (inactive)
COc1ccc(S(=O)(=O)N/N=C\c2ccc(OC)c(COc3ccc(C)cc3[N+](=O)[O-])c2)cc1	99.4% (active)
CCc1ccc(N2CC(C(=O)NC3=NCCS3)CC2=O)cc1 (centres undefined)	109% (active)
Cc1cc(NCc2ccco2)n2c(nc3ccccc32)c1C#N	-35.7% (inactive)
CCCNC(=O)Nc1ccc2c(c1)OC[C@@H](C)N(C(=O)c1ccccc1F)C[C@H](C)[C@@H](OC)CN(C)C2=O	-10.8% (inactive)
CCOC(=O)c1c(-c2ccccc2)oc2ccc(OCC(N)=O)cc12	-0.453% (inactive)
Cc1ccc(S(=O)(=O)Nc2ccc3c(c2)C(=O)N([C@@H](C)CO)C[C@@H](C)[C@H](CN(C)Cc2ccc(C(F)(F)F)cc2)O3)cc1	9.63% (inactive)
C[C@@H]1CCCCO[C@H](CN(C)C(=O)Nc2cccc3ccccc23)[C@@H](C)CN([C@H](C)CO)C(=O)c2cc(NS(=O)(=O)c3cccs3)ccc2O1	-12.1% (inactive)
CN1CCCCN2[C@H](CO)[C@H](c3ccc(-c4ccc(F)cc4)cc3)[C@@H]2C1	1.44% (inactive)
